Source: PubChem (University of Kansas High Throughput Screening Laboratory)
Pf apPOL block = Pf-apPOL DNA polymerase inhibition | AID 1794808 | inhibition, % at 10 µM | Recombinant Pf-apPOL, molecular beacon fluorescence, 1.5 h | 0.25% of 210,000 active
mHTT-CaM PPI inh = mHTT-calmodulin interaction abrogation | 3.6% of 190,000 active | AlphaScreen His-mHTT/GST-CaM binding, luminescence | P42858 | inhibition, % at 15 µM;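 also: 0% = both proteins with DMSO and 100% = one protein alone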
* = called active by the depositor; x = no result shown; ! = repeats disagree. The sample as a whole holds a higher share of hits than the screen did. Rule as the data show it: active = inhibition above about 50%; inactive = the rest.

SMILES | Pf apPOL block | mHTT-CaM PPI inh
Cc1nc(-c2cnccn2)nc2c1CCC(=O)N2Cc1ccccc1 | -1 | 9
Cc1ccc(CN2CC(C(=O)N3CCNc4ccccc4C3)CC2=O)cc1 (centres undefined) | -3 | 2
CCN1CCC2(CC1)N=C(c1ccc(C)cc1)CC(c1cc(Br)ccc1O)N2 (centres undefined) | -2 | 65*
O=C(NC1CC1)c1csc(COc2ccc(Cl)cc2)n1 | -10 | -3
N#CC1=C(N)OC2=C(C(=O)CC(c3ccccc3)C2)C1c1ccccc1F (centres undefined) | -9 | 14
Cc1sc(NC(=O)c2ccco2)c(C(c2cccnc2)N2CCN(c3ccccc3)CC2)c1C (centres undefined) | 12 | 18
Cc1ccc(NS(=O)(=O)c2ccc3[nH]c4c(c3c2)CCCCC4)nc1 | -4 | 60*
COc1cc(C(=O)N2CCC(CC(=O)NCc3ccc(C)cc3)CC2)cc(OC)c1OC | -5 | -3
Cc1ccc(CNC(=O)c2nc(-c3ccncc3)cs2)cc1 | -6 | 14
O=C(Nc1ccccc1[N+](=O)[O-])c1ccc(Cl)c(S(=O)(=O)NC2CCCC2)c1 | -7 | 28
COc1ccc(N2CCN(c3ncc4c(n3)CCN(Cc3ccccc3OC)C4)CC2)cc1 | -5 | 53*
COc1cc(N2CN=c3s/c(=C\C=C\c4ccccc4)c(=O)n3C2)cc(OC)c1OC | -6 | 55*
CCN1CCCC1CNC(=O)c1sc2ncnc(N3CCN(c4ccccc4)CC3)c2c1C (centres undefined) | -2 | 37
COc1ccc(/C=C2/N=C(c3ccc(Br)cc3)OC2=O)cc1OC | -5 | 1
Cc1ccc(-c2nc3ccccc3s2)cc1NC(=O)c1ncn[nH]1 | -4 | 98*
COc1ccc(O)c(C2=NC3(CCN(C(C)C)CC3)NC(c3ccccc3O)C2)c1 (centres undefined) | -2 | 29
O=C1OC2(CCCC2)OC(=O)C1=Cc1c[nH]c2ccccc12 | -16 | 7
Cc1noc(-c2cccnc2)c1C(=O)NCc1ccc(Cl)cc1 | -4 | -2
Cc1ccccc1C1=N/C(=C\C(Cl)=C\c2ccccc2)C(=O)O1 | -1 | 23
O=C(Nc1nc(-c2ccccn2)cs1)c1ccccc1[N+](=O)[O-] | -131 | 100*
N#CC1=C(N)Oc2c(C=Nc3ccccc3)ccc(O)c2C1c1cccc([N+](=O)[O-])c1 (centres undefined) | -4 | 100*
NC(=O)c1c(NC(=O)c2ccco2)sc2c1CCC2 | 0 | 2
COc1ccc(CCNC(=O)CSc2nccn2Cc2ccco2)cc1OC | -11 | -2
CN(C)c1cccc(C2=COC3(CCCN(C(=O)C4CCCC4)C3)C2)c1 (centres undefined) | -11 | 20
COc1ccccc1Nc1nc(-c2cc(C)ccc2C)cs1 | 2 | 24
SMILES | Pf apPOL block | mHTT-CaM PPI inh
Cc1cc(C)c(S(=O)(=O)N2CCC(c3noc(-c4ccccc4)n3)CC2)c(C)c1 | -2 | 100*
O=C(c1cccc(Br)c1)N(Cc1ccccc1)Cc1ccccc1 | -7 | -33
Cc1c(C(=O)Nc2ccccc2)cccc1[N+](=O)[O-] | -1 | -5
CS(=O)(=O)c1cccc2sc(N(CCN3CCOCC3)C(=O)c3cnccn3)nc12 | 3 | 4
Cc1ccccc1C1C2=C(CC(C)(C)CC2=O)NC2=C1C(=O)CC(C)(C)C2 | -8 | 2
O=C(N(c1ccc(F)cc1)C1C=CS(=O)(=O)C1)C12CC3CC(CC(C3)C1)C2 (centres undefined) | 4 | -1
c1ccc(-c2nc(-c3cccnc3)[nH]c2-c2ccccc2)cc1 | -3 | x
c1ccc2nc(-c3nc4ccccc4[nH]3)ccc2c1 | 9 | 3
Oc1c(C(Nc2ccccn2)c2ccccc2F)ccc2cccnc12 (centres undefined) | -1 | 100*
O=C(O)CC1Nc2ccccc2NC1=O (centres undefined) | 2 | 4
COc1ccc(C(=O)Oc2ccc3c(c2)OC(=Cc2ccncc2)C3=O)cc1OC | 0 | 4
Cc1cccc(N2CCN(C(=O)c3ccc4nc(-c5ccco5)c(-c5ccco5)nc4c3)CC2)c1C | 0 | 78*
COc1cccc(CN2COc3ccc4c(c3C2)OC(=Cc2cc(OC)c(OC)c(OC)c2)C4=O)c1 | 8 | 11
CC(=O)COc1ccc2c(c1C)OC(=Cc1ccc3c(c1)OCO3)C2=O | 1 | 39
O=C(CN(c1cc(C(F)(F)F)ccc1Cl)S(=O)(=O)c1ccccc1)Nc1ccccc1 | -5 | 99*
c1ccc(-c2ccc3ccccc3n2)nc1 | x | -1
Cc1ccc2[nH]c3c(c2c1)CCCC3NCCCO (centres undefined) | -1 | 14
O=C(Cc1nc(-c2ccccn2)n[nH]1)Nc1ccc(F)cc1F | -17 | 97*
O=C(c1cc2ccccc2[nH]1)N1CCC(c2noc(-c3ccccc3)n2)CC1 | 3 | -5
